# Measurements published in the supplement of paper PMC11482750.
# ± gives the standard deviation of the averaged measurements.
# How the values were obtained:
# Assay in all cases: control-subtracted net OSN firing rate; higher = stronger neuronal activation
# Details in all cases: odorant dilution (vol/vol): 1/100
# [1] = compound: CC(=O)OCCc1ccccc1 [phenethyl acetate]
# Procedure, shortened: (§1)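 Responses come from single sensillum recordings of palp or antennal olfactory sensory neurons in 1–5-day-old fed female Scaptomyza species or D. melanogaster wild-type, mutant or at1 empty-neuron lines with Or42a homologs. Stimuli were 1 s pulses of odorant at 1:100 vol/vol in mineral oil or dimethyl sulfoxide into 16 ml/min filtered air. Spikes from 0.2 s after onset, counted over 0.5 s, were background-subtracted, doubled, solvent-corrected and averaged over replicates.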
# [2] = compound: CC12CCC(C1)C(C)(C)C2=O [fenchone]
# Procedure, shortened: as §1
# [3] = compound: CCCCC(C)O [2-hexanol]
# Procedure, shortened: as §1
# [4] = compound: CCc1ccc(O)c(OC)c1 [4-ethylguaiacol]
# Procedure, shortened: as §1
# [5] = compound: COC(=O)c1ccccc1O [methyl salicylate]
# Procedure, shortened: as §1
# [6] = compound: COc1ccccc1O [guaiacol]
# Procedure, shortened: as §1
# [7] = compound: OCCc1ccccc1 [phenethyl alcohol]
# Procedure, shortened: as §1
Target,control-subtracted net OSN firing rate [1] [spikes/s],control-subtracted net OSN firing rate [2] [spikes/s],control-subtracted net OSN firing rate [3] [spikes/s],control-subtracted net OSN firing rate [4] [spikes/s],control-subtracted net OSN firing rate [5] [spikes/s],control-subtracted net OSN firing rate [6] [spikes/s],control-subtracted net OSN firing rate [7] [spikes/s]
S. hsui pb2b-like,3 ± 4.9,0.667 ± 7.2,20 ± 18,1.67 ± 2.9,103 ± 43,111 ± 23,17.3 ± 21
S. pallida pb1b-like,-5.67 ± 17,-4.33 ± 7,-9 ± 8.8,90 ± 36,1.33 ± 16,8.67 ± 28,0.667 ± 14
S. montana pb1a-like,6.33 ± 9.6,0 ± 12,123 ± 17,-0.333 ± 2.9,5.67 ± 11,26.3 ± 13,82.7 ± 34
S. flava pb1b-like,-3.67 ± 9.3,2 ± 13,-26.7 ± 21,97 ± 18,-5.33 ± 20,9.67 ± 7.5,-6 ± 20
Canton-S (D. melanogaster) pb2a,0.286 ± 4.5,166 ± 26,3.43 ± 4.9,4.86 ± 4.6,3.43 ± 3.4,6.86 ± 8.1,6.29 ± 5.3
Canton-S (D. melanogaster) pb1a,7.11 ± 7.8,0 ± 8.1,68.7 ± 32,1.78 ± 9.1,6.22 ± 13,5.33 ± 8.1,4 ± 8.7
S. flava pb1a-like,7.33 ± 6.5,1.33 ± 6.5,111 ± 28,-5 ± 7.8,6.67 ± 15,4 ± 10,82.7 ± 46
S. montana pb2b-like,-2.33 ± 4.8,-7.33 ± 4.5,16.7 ± 14,16 ± 12,106 ± 35,107 ± 49,18.3 ± 17
Canton-S (D. melanogaster) pb3b,153 ± 48,-2.83 ± 8.6,1.5 ± 8.7,0 ± 8.9,0.833 ± 6.5,-2.5 ± 6.4,1.33 ± 8.5
S. hsui pb3a-like,-5.67 ± 12,-7 ± 11,145 ± 27,-3.33 ± 10,8 ± 8.1,-5.33 ± 14,-0.333 ± 7.4
Canton-S (D. melanogaster) pb1b,-2 ± 8.4,1.33 ± 9.9,-6.67 ± 6.2,110 ± 36,-3.78 ± 12,38 ± 29,4.67 ± 5.4
Canton-S (D. melanogaster) pb3a,0 ± 9.4,-2.83 ± 8.3,15.8 ± 18,7.5 ± 8.4,6.33 ± 7.3,2.33 ± 8.2,7.67 ± 9.3
S. montana pb1b-like,5 ± 7.6,2.33 ± 18,-16.3 ± 10,109 ± 14,7.67 ± 11,24.7 ± 14,-7 ± 20
S. pallida pb1a-like,26.7 ± 30,-3.67 ± 8.8,88.3 ± 13,0.667 ± 8.8,15.3 ± 34,42 ± 22,23 ± 38
S. hsui pb3b-like,-7 ± 2.1,-2.67 ± 6.5,-6.67 ± 6.8,-5.67 ± 2.9,1.33 ± 5.8,-2.33 ± 4.5,-2.67 ± 5
S. pallida pb2a-like,5 ± 5.3,137 ± 13,5.67 ± 6.6,5.33 ± 4.8,6.33 ± 3.9,6.67 ± 4.8,9.67 ± 8.8
S. flava pb3b-like,2.67 ± 5,0 ± 5.4,-1 ± 27,14.7 ± 34,7.67 ± 26,8.33 ± 15,2.67 ± 6.8
S. montana pb3a-like,97 ± 35,-2.33 ± 6.9,5.67 ± 13,-8.67 ± 17,3.33 ± 9.9,-4.33 ± 12,-3.33 ± 15
S. hsui pb2a-like,1 ± 7.1,140 ± 16,6 ± 8,3.33 ± 7.3,6.33 ± 3.2,8 ± 7.5,3.67 ± 9.2
S. montana pb2a-like,1 ± 6.5,177 ± 36,5.67 ± 14,1.67 ± 7.7,6 ± 6.3,6 ± 6.6,7.67 ± 14
S. flava pb2b-like,4.33 ± 11,-3.67 ± 6.9,11.7 ± 17,15 ± 14,111 ± 28,121 ± 31,10 ± 17
S. pallida pb3b-like,-18.7 ± 18,-17 ± 12,-5.67 ± 12,-9.33 ± 13,14.7 ± 24,-12.7 ± 18,-9.33 ± 19
S. hsui pb1a-like,13.3 ± 16,-0.333 ± 6.4,96 ± 27,13.7 ± 5.3,14.7 ± 17,16 ± 8.3,29.7 ± 22
S. montana pb3b-like,-2.67 ± 9.3,-1 ± 4.7,4 ± 7.7,-3.67 ± 9.5,2.33 ± 11,-1.67 ± 5.4,-3.67 ± 8.9
Canton-S (D. melanogaster) pb2b,-3.43 ± 6.8,-6.86 ± 10,-2.57 ± 8.5,-1.43 ± 7.1,10.6 ± 10,145 ± 52,1.14 ± 10
S. pallida pb3a-like,-17.3 ± 8.2,-13 ± 14,94.3 ± 19,-8 ± 7.3,6.33 ± 15,-11.7 ± 15,-15.7 ± 12
S. flava pb3a-like,160 ± 17,-2.67 ± 5.6,6 ± 10,-3.33 ± 9.6,5.67 ± 12,-5.33 ± 6.2,-3.33 ± 6.8
S. pallida pb2b-like,-0.333 ± 8.7,-3.33 ± 8.8,27 ± 9.9,24 ± 19,72 ± 19,75.7 ± 20,15 ± 11
S. hsui pb1b-like,1 ± 7,-3.67 ± 6.1,-11.7 ± 9.8,111 ± 24,-4.67 ± 8.6,78 ± 26,-11 ± 8.7
S. flava pb2a-like,3 ± 11,213 ± 48,5.67 ± 11,1.67 ± 6.6,3 ± 8.7,0 ± 13,1.33 ± 4.7
